# Results from PubChem BioAssay (Tox21).
# Several values for one entry are separate records, joined by “and”; a condition that tells them apart may be missing. Identical values can stand only once. Records with an inconclusive call do not appear. A call without a number means that no potency is given here. More than one record can exist for a structure, and the calls need not agree. Activity calls are given as the source filed them. Calls come from the whole dose curve; as a rule, active = well fitted cell-killing curve with a large enough effect in the repeat runs; inconclusive = weak or mixed curves; inactive = flat fitted curve, though single readings scatter.
# Experiment: qHTS assay to identify small molecule antagonists of the estrogen receptor beta (ER-beta) signaling pathway - cell viability counter screen (AID 1259382); note: nearly all actives have a fitted effect of over 55% in size
# Conditions: ER-beta-UAS-bla HEK293T viability, CellTiter-Glo luminescence, 16 h; series mostly up to 92.4 µM; activity change, negative = cytotoxicity: at the top concentration
# Excerpt: U.S. Tox21 Program National Center for Advancing Translational Sciences [NCATS] NIH Chemical Genomics Center [NCGC] U.S. Environmental Protection Agency [EPA] National Institutes of Environmental Health Sciences [NIEHS] National Toxicology Program [NTP] U.S. Food and Drug Administration [FDA] Tox21 Assay Overview: Estrogen receptor (ER), a nuclear hormone receptor, plays an important role in development, metabolic homeostasis and reproduction. Two subtypes of ER, ER-alpha and ER-beta, have similar expression patterns with some uniqueness in both types. Endocrine disrupting chemicals (EDCs) and their interactions with steroid hormone receptors like ER causes disruption of normal endocrine function. To identify the compounds that inhibit ER signaling, an ER-beta-UAS-bla GripTite cell line (Life Technologies, Madison, WI, USA) containing a beta-lactamase reporter gene under the control of an UAS response element was used to screen Tox21 10K compound library. The cytotoxicity of the Tox21 compound library against the ER-beta-bla cell line was tested in parallel by measuring the cell viability using CellTiter-Glo assay in the same wells.
# Tox21 Assay Protocol Summary: ER-beta-UAS-bla HEK293T cells were dispensed at 2,000 cells/4 uL of assay medium containing 2% charcoal stripped FBS per well into black wall/clear-bottom 1536-well plates using a Multidrop Combi (ThermoFisher Scientific, Waltham, MA) dispenser. After the assay plates were incubated at a 37C and 5% CO2 for 6 hr, 23 nL of compounds dissolved in DMSO, positive controls or DMSO only was transferred to the assay plate by a Pintool station (Kalypsys, San Diego, CA), followed by addition of 1 uL (1nM as final concentration) of 17-beta-estradiol (E2) in assay medium using a Flying Reagent Dispenser (FRD, Aurora Discovery, San Diego, CA). The plates were incubated at 37C and 5% CO2 for 16 hr. Then 1 uL of LiveBLAzer B/G FRET substrate was added using a Flying Reagent Dispenser, the plates were incubated at room temperature for 2 hours, and fluorescence intensity was measured by an Envision plate reader (PerkinElmer, Shelton, CT). For cell viability readout that measures cytotoxicity, 4 uL/well of CellTiter-Glo reagent was added into the assay plates using a FRD. After 30 min incubation at room temperature, the luminescence intensity in the plates was measured using a ViewLux (PerkinElmer) plate reader.
# Potency is the fitted concentration of half-maximal effect.
SMILES,Potency,"activity change, negative = cytotoxicity"
CC(=O)C(=O)O,inactive,–
COc1ccc(CN(CCN(C)C)c2ccccn2)cc1,inactive,–
O=CC(=O)c1ccccc1,–,-7.89% (inactive)
NC(=O)c1cccnc1,inactive,–
CC1(C)O[C@@H]2C[C@H]3[C@@H]4CCC5=CC(=O)C=C[C@]5(C)[C@@]4(F)[C@@H](O)C[C@]3(C)[C@]2(C(=O)CO)O1,inactive,–
CC(=O)CC(c1ccccc1)c1c(O)c2ccccc2oc1=O (stereo not given),inactive,–
Cc1c(C(=O)O)c(O)cc2c1C(=O)c1c(O)c([C@@H]3O[C@H](CO)[C@@H](O)[C@H](O)[C@H]3O)c(O)c(O)c1C2=O,inactive,–
CCCCCCCC(=O)OCC(COC(=O)CCCCCCC)OC(=O)CCCCCCC,inactive,–
CCN(Cc1c(F)cccc1Cl)c1c([N+](=O)[O-])cc(C(F)(F)F)cc1[N+](=O)[O-],43.3 µM (active),–
CCCc1cc(=O)[nH]c(=S)[nH]1,inactive,–
CCCCC1(COC(=O)CCC(=O)O)C(=O)N(c2ccccc2)N(c2ccccc2)C1=O,inactive,–
CCN(CC)C(=O)c1cccc(C)c1,inactive,–
Cc1ccc(S(=O)(=O)O)cc1,inactive,–
COc1ccc2cc(S(=O)(=O)N[C@H](CC(=O)N[C@H](Cc3ccc(CN4[C@H](C)CCC[C@@H]4C)cc3)C(=O)N(C)C(C)C)c3ccc4c(c3)OCO4)ccc2c1,29 µM (active),–
Nc1c(N=Nc2ccc(-c3ccc(N=Nc4cc(S(=O)(=O)O)c5ccccc5c4N)cc3)cc2)cc(S(=O)(=O)O)c2ccccc12,–,-2.43% (inactive)
OC[C@H]1O[C@H](O[C@]2(CCl)O[C@H](CCl)[C@@H](O)[C@@H]2O)[C@H](O)[C@@H](O)[C@H]1Cl,inactive,–
CCCCOC(=O)c1ccc(O)cc1,inactive,–
COc1ccc(C(Cl)=C(c2ccc(OC)cc2)c2ccc(OC)cc2)cc1,inactive,–
CCc1nc(N)nc(N)c1-c1ccc(Cl)cc1,–,-21.9% (inactive)
CN(C)C(=S)SC(=S)N(C)C,1.37 µM (active) and 1.88 µM (active),–

SMILES,Potency,"activity change, negative = cytotoxicity"
CCCCCCCCCCCCCCCC[N+](C)(C)Cc1ccccc1,35.5 µM (active) and 17.5 µM (active) and 10.6 µM (active),–
CCCC[P+](CCCC)(CCCC)CCCC,inactive,–
C1=CC2C3C=CC(C3)C2C1 (stereo not given),–,-5.83% (inactive)
Cn1c(=O)c2c(ncn2C)n(C)c1=O,inactive,–
Cc1cc(C)nc(NS(=O)(=O)c2ccc(N)cc2)n1,inactive,–
NS(=O)(=O)O,inactive,–
Cc1cc(=O)oc2cc(O)ccc12,inactive,–
CN[C@H]1CC[C@@H](c2ccc(Cl)c(Cl)c2)c2ccccc21,18.8 µM (active),–
Nc1ccc([N+](=O)[O-])cc1O,–,-13.2% (inactive)
CC1(C)S[C@@H]2[C@H](NC(=O)[C@H](N)c3ccccc3)C(=O)N2[C@H]1C(=O)O,inactive,–
O=C1NS(=O)(=O)c2ccccc21,inactive,–
Nc1ccc(S(N)(=O)=O)cc1,inactive,–
F[B-](F)(F)F,inactive,–
O=C1OC2(c3ccccc31)c1cc(Br)c(O)c(Br)c1Oc1c2cc(Br)c(O)c1Br,inactive,–
CN1CCc2cccc3c2[C@H]1Cc1ccc(O)c(O)c1-3,30.9 µM (active) and 20.4 µM (active) and inactive,–
O=C1c2c(O)cccc2Cc2cccc(O)c21,inactive,–
CN1[C@@H]2CC(OC(=O)[C@H](CO)c3ccccc3)C[C@H]1[C@@H]1O[C@@H]12 (stereo not given in full),inactive,–
CCOc1ccc(NC(C)=O)cc1,inactive,–
C=CCc1ccc(O)c(OC)c1,inactive,–
CN1CCC[C@H]1c1cccnc1,inactive,–
